PubChem BioAssay (NCI)
About 79,000 compounds went through this panel and 15% of them were active in at least one assay; those are over-represented in the sample as a whole. A number with no mark means an inactive call. The source made the active and inactive calls. No stated cut-off is given here; in the data, active means growth inhibition above about 70%; inactive means the rest.

How the values were obtained:
[1] = NCI Yeast Anticancer Drug Screen. Data for the rad50 strain (AID 155);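 further: 0% = growth of vehicle-only cultures of the same strain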; settings: S. cerevisiae rad50 strain growth inhibition; at 50.0 µM; hits give high values
Summary of the method: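 A DNA repair-deficient yeast mutant serves as the test organism; compound-induced growth inhibition is calculated against vehicle-treated cells.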

[2] = NCI Yeast Anticancer Drug Screen. Data for the mec2-1 strain (AID 157); settings: S. cerevisiae mec2-1 strain, at 50.0 µM, hits give high values
Summary of the method: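 Compounds were applied to mec2-1 yeast cells. Their growth was then compared with that of vehicle-treated cultures to give growth inhibition.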

[3] = NCI Yeast Anticancer Drug Screen. Data for the sgs1 mgt1 strain (AID 161);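 further: 0% = growth of cultures given vehicle only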; settings: S. cerevisiae sgs1 mgt1 strain, at 50.0 µM, hits give high values
Summary of the method: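 Yeast cells carrying a defined DNA-repair defect were exposed to test compounds. Growth inhibition was measured relative to vehicle-treated controls.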

[4] = NCI Yeast Anticancer Drug Screen. Data for the cln2 rad14 strain (AID 165);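 further: 0% = growth equal to vehicle treated cultures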; settings: S. cerevisiae cln2 rad14 strain, at 50.0 µM, hits give high values
Summary of the method: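 Strain: cln2 rad14 yeast, altered in cell cycle control and DNA damage repair. Read-out: growth inhibition vs vehicle.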

[5] = NCI Yeast Anticancer Drug Screen. Data for the bub3 strain (AID 167); settings: S. cerevisiae bub3 mutant strain, at 50.0 µM, hits give high values
Summary of the method: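 Inhibition values come from growth of compound-treated mutant yeast normalised to vehicle-treated controls.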

[6] = NCI Yeast Anticancer Drug Screen. Data for the mlh1 rad18 strain (AID 175); settings: S. cerevisiae mlh1 rad18 strain growth inhibition; at 50.0 µM; hits give high values
Summary of the method: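 A repair-deficient yeast strain is exposed to test compound, and growth is scored relative to vehicle-treated controls.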

| SMILES | growth inhibition [1] | growth inhibition [2] | growth inhibition [3] | growth inhibition [4] | growth inhibition [5] | growth inhibition [6] |
| --- | --- | --- | --- | --- | --- | --- |
| Cc1nc2ccc(Br)cc2c(=O)n1-c1nnc(C(C)(C)C)s1 | -10.9% | -40.4% | -23.2% | -5.75% | -20.6% | -12.2% |
| O=NN(Cc1ccccc1)Cc1ccccc1 | 2.55% | 0.1% | 3.1% | 0.5% | 8.6% | 21.4% |
| O=C(O)C(CSC(c1ccccc1)(c1ccccc1)c1ccccc1)N1C(=O)c2ccccc2C1=O (stereo unspecified) | 98.8% (active) | 99.2% (active) | 99.3% (active) | 96.8% (active) | 98.8% (active) | 99% (active) |
| CCCC[N+]1(C)CCCC1c1cccnc1 (stereo unspecified) | -15.5% | -7.1% | 5.3% | -10.2% | -10.8% | -7.85% |
| COP1(=S)OCC2OC(n3cc(C)c(=O)[nH]c3=O)CC2O1 (stereo unspecified) | 0.55% | -17.2% | -12.8% | -9.1% | 23.1% | -9.25% |
| Oc1ccccc1C=NC1CCCCC1N=Cc1ccccc1O.[Ni] (stereo unspecified) | 18.7% | 4.05% | 7.9% | -8.6% | -0.55% | -10.4% |
| Nc1ccc2ncccc2c1 (tested in a mixture with another compound) | 39.2% | 97.5% (active) | 45.5% | 56.4% | 46.5% | 26.2% |
| CC(=O)CC(C)=O.CC(=O)CC(C)=O.[Co] | -31.9% | -41% | -8% | -133% | -52.3% | 0.7% |
| CCN1CC2CCC1C2 (stereo unspecified) | 5.2% | -3.05% | -14.5% | 5.5% | 3.7% | 4.35% |
| NP(=O)(OCCC(OCc1ccccc1)OCc1ccccc1)N(CCCl)CCCl (stereo unspecified) | 54.6% | 9.1% | 54.6% | 48.5% | 6.2% | 31.8% |
| N#CCc1ccc(O)cc1 | 1.25% | 6.75% | -20.8% | -5.1% | -4.7% | 14% |
| O=C1NC(=O)C(=C/C=C/c2ccccc2)C(=O)N1 | 34.2% | -3.5% | 18.6% | 16.4% | 10.5% | -2.25% |
| CCN(CC)c1ccc([P+](=O)O)cc1 | 6.45% | -9.45% | -9.4% | -27.6% | -7.4% | -8.4% |
| CC(N)Cc1c[nH]c2ccccc12 (stereo unspecified) | 2.9% | -22.2% | 1.1% | 20.6% | -1.75% | 12.8% |
| CN(C)C(=O)Oc1ccc(C2CCCN2C)cn1 (stereo unspecified) | 3.95% | 5.45% | 3.75% | -13.1% | -6% | -22.7% |
| CN(C)Cc1c[nH]c2ccc(F)cc12 | -27% | -13.8% | -15.2% | 5.65% | -11.8% | -16.9% |
| CCCn1cc2c3c(cccc31)[C@H]1C[C@@H](C)CN(C)[C@@H]1C2 | 49.4% | 45.4% | 41% | 45.1% | 44% | 36.5% |
| NC(=O)OC(CCl)CCl | 35.2% | -10.1% | -9% | -13.3% | -10% | -4.3% |
| CC(=O)C(=[N+]=[N-])C(=O)N(C)CCC#N | -7.3% | 6.25% | 11.2% | 13.7% | 7.25% | 20.9% |
| OC(CN1CC1)C(O)CN1CC1 (stereo unspecified) | -16.4% | -26.2% | -34% | 8.15% | -44.8% | -14.2% |
| COc1ccc(C(O)(C(=O)O)c2ccc(OC)c(OC)c2)cc1OC | 5.6% | -1.25% | -1.7% | -13.9% | 8% | 0.2% |

| SMILES | growth inhibition [1] | growth inhibition [2] | growth inhibition [3] | growth inhibition [4] | growth inhibition [5] | growth inhibition [6] |
| --- | --- | --- | --- | --- | --- | --- |
| C[C@]12CCc3nonc3C1CC[C@@H]1C2CC[C@@]2(C)C1CC[C@@H]2O (stereo partly specified) | 3.65% | -0.65% | -0.4% | -53.1% | -7.55% | -2.1% |
| O=[N+]([O-])c1ccc(/C=C/c2ccc(S(=O)(=O)F)cc2Cl)c(Cl)c1 | -13.2% | -11.2% | 0.75% | -34.3% | -6.7% | -4.35% |
| O=C1NCN(c2ccccc2)C12CCN(CCCS(=O)(=O)c1ccccc1)CC2 | -22.4% | -13.6% | -9.55% | -22.6% | 3.5% | -18% |
| [CH3][Sb]1([Cl])[CH2]CCC[CH2]1 | 0.5% | 32.9% | 11.1% | -6.1% | 32% | 36.2% |
| C[N+]12CCC34C5=CC(=O)C(=O)C=C5[N+]5(C)C(=O)CC6OCC=C(C1)C(CC32)C6C45 (stereo unspecified) | -2% | -22.1% | 4.65% | 10.9% | 11.7% | 0.7% |
| NC(=O)NC(O)C(Cl)(Cl)Cl (stereo unspecified) | -12.1% | -33.9% | -24.9% | -42% | -32.6% | -29.4% |
| CC1=CC2=C(C)C3(CC3)[C@@](C)(O)C(=O)C2=C1 | 45.5% | 14.3% | 55.8% | 23.9% | 26.9% | -15.2% |
| CC(Cl)CN1CCCCC1 (stereo unspecified) (tested in a mixture with another compound) | 15.2% | 1.25% | 23.8% | 7.75% | 3.2% | 17.9% |
| CC1(C)OC2(C)CCC1C1C2N1C(=O)c1ccccc1 (stereo unspecified) | 0.75% | -9.75% | 5.25% | 4.95% | 19.2% | -6.2% |
| CP(C)CC[PH+](CC[PH+](C)C)CC[PH+](C)C.[C-]#[O+].[C-]#[O+].[W] | -1.25% | -6.35% | -13.1% | 24.4% | -0.45% | -0.9% |
| CCc1c2c(c(C)n1C)C(c1ccccc1)=NCC(=O)N2 | 8.1% | 21.1% | 21.7% | -7.1% | 13.4% | 3% |
| CC(C)(N)Cc1ccc(N)cc1 | 15.2% | -1.55% | 7.15% | 18.4% | 2.5% | 24.4% |
| O=c1c(O)c(-c2ccccc2)oc2ccccc12.[Zr] | -22.1% | -6.65% | -7.7% | 18.4% | 22.4% | -7.75% |
| NC1(C(=O)O)CCCC1 | -21.1% | -21.9% | -15.2% | -63.8% | -1.5% | -28.1% |
| O=C(O)C(F)F | -16.9% | -1.2% | -18.2% | -31% | -15.3% | -3.15% |
| O=C(Nc1cccc(Cl)c1Cl)C(Cl)(Cl)Cl | 11.8% | 20.9% | 19.4% | 6.35% | 31.2% | 28.8% |
| CCOP(=O)(OCC)/C(C#N)=C/C=C/c1ccco1 | 2.65% | -21.3% | -30.7% | 4.2% | -40.1% | 1.8% |
| O=C1N=NC(Cl)c2ccccc21 (stereo unspecified) | -20.6% | -13.5% | -19.1% | 2.65% | -17.9% | -10.8% |
| N.N.N.N.O=N[O-].O=N[O-].[Cl-].[Co+3] | 4.25% | 16.1% | 2.55% | 36.1% | 7.25% | 0.2% |
| CC(C)(C)N.[O]=[Cr](=[O])([OH])[OH] | 20.9% | 7.45% | 29.1% | -2.25% | 21.7% | 21% |
